Assay outcomes as filed in PubChem BioAssay.
FBPA Giardia inh: blocks Giardia fructose-bisphosphate aldolase activity; Potency, µM (highest dose often 59.6 µM), inactives show at the highest dose activity, negative = inhibition, hits mostly inhibitors; AID 2451; A8B2U2; 290,000 compounds, 0.71% hits; purified Giardia FBPA; also: potency is read from the fitted curve at half-maximal effect; % is scaled to controls: 0 for no effect and ±100 for the full control effect; nearly all actives have a fitted effect of over 55% in size
Target sequence (A8B2U2 whole entry, looked up): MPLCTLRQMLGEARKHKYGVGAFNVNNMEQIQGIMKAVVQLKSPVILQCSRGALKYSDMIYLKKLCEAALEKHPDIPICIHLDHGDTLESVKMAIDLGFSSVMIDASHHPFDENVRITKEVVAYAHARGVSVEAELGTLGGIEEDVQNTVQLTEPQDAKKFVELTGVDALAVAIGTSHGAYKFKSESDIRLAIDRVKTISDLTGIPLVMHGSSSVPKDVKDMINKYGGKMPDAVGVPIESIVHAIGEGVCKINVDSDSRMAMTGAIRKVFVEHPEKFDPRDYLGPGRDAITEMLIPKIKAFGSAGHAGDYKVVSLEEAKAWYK
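40 nM FBPA preincubated 10 min at RT with compound (up to 57.5 uM final), then substrate plus GAPDH/TPI/NAD/arsenate coupling and diaphorase/resazurin added. Fluorescence read after 20 min at RT, 525/598 nm.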
CHX counter: counter-screen for Shiga toxin inhibitors: cycloheximide protein synthesis inhibition; 300,000 compounds, 12% hits; AID 2314; cell reporter, cycloheximide protein synthesis inhibition counterscreen; max response, %; in the data active = max response mostly above about 13%, no sharp cut-off; inactive = mostly below about 14%; also: read at 38.3 µM for the half of the compounds with a filed dose; 0% is about no effect
Tb PYK inh: blocks Trypanosoma brucei pyruvate kinase. Q57TT1. TbPYK enzyme, Kinase-Glo Plus ATP luminescence, 45 min. Potency, µM (series often up to 76.8 µM), for the others: at the top dose activity, negative = inhibition, usual class: inhibitors. 410,000 compounds, 0.12% hits. AID 624173; also: potency is read from the fitted curve at half-maximal effect; % is scaled to controls: 0 for no effect and ±100 for the full control effect; nearly all actives have a fitted effect of over 50% in size
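Screened from lowest to highest concentration, compounds were pinned into TbPYK/substrate mixtures, and ADP (130 uM final) was added. Plates sat at room temperature for 45 min prior to Kinase-Glo Plus detection by luminescence.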
RE007 growth inh: less growth of the S. pombe RE007 Vpr strain | S. pombe RE007 Vpr strain, BacTiter-Glo ATP luminescence, 24 h | Potency, µM (doses to about 92.2 µM), for inactives: at the highest dose activity change, negative = less growth, actives largely listed as inhibitors | 360,000 compounds, 0.21% hits | AID 651644; active = well fitted falling curve with a large enough effect; inconclusive = small, poorly fitted or top-dose-only effect; inactive = no such curve, though single readings can be large or run the other way; also: potency is read from the fitted curve at half-maximal effect; % is scaled to controls: 0 for no effect and ±100 for the full control effect; nearly all actives have a fitted effect of over 50% in size
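Fission yeast strain RE007, carrying one chromosomally integrated HIV-1 vpr copy, was seeded at OD 0.01 in PMG+AL medium with 23 nL pinned compound. After 24 h at 30 °C and 99% humidity, viability was read by BacTiter-Glo luminescence.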
Shiga inhibitor: blocks Shiga toxin action in Vero cells | Vero cells, Shiga toxin protein synthesis inhibition reporter | inhibition, % at 38.7 µM | 290,000 compounds, 9.2% hits; in the data active = inhibition mostly above about 28%, no sharp cut-off; inactive = mostly below about 43%; also: 0% is about no effect
LmPK inhibitor: blocks Leishmania mexicana pyruvate kinase activity; Q27686; purified LmPK, Kinase-Glo ATP luminescence, 1 h; Potency, µM (series often up to 57.5 µM), for inactives: at the highest dose activity change, negative = inhibition, actives largely listed as inhibitors; 290,000 compounds, 0.37% hits; AID 1721; also: potency is read from the fitted curve at half-maximal effect; % is scaled to controls: 0 for no effect and ±100 for the full control effect
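ATP generated from ADP (0.1 mM) and PEP (0.5 mM) by 0.1 nM LmPK over 1 h at room temperature (pH 7.2 imidazole buffer) was detected by coupled luciferase luminescence. Values were normalized to uninhibited and no-enzyme wells.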
Active calls of the source: *; ? = inconclusive; / = no result shown; [ ] = remark or other dose. The sample as a whole holds a higher share of hits than the screen did. Unless noted, calls follow the shape of the dose curve; as a rule, active = well fitted curve in the direction sought with a large enough effect; inconclusive = small, poorly fitted or top-dose-only effect, or another doubt; inactive = no such curve, though single readings can be large; an effect the other way counts as inactive or inconclusive.

SMILES	FBPA Giardia inh	CHX counter	Tb PYK inh	RE007 growth inh	Shiga inhibitor	LmPK inhibitor
CC1CN(C(=O)c2cc([N+](=O)[O-])cc([N+](=O)[O-])c2)CC(C)O1 (centres undefined)	-2%	42*	0%	4%	104*	1%
C[C@H](O)[C@@H]1C(=O)N2CCc3c([nH]c4ccccc34)[C@@H]2C[C@@H]1N(C)Cc1ccc2c(c1)OCO2	/	/	-2%	-14%	/	/
CCOc1cc(C2c3c(-c4cc(C)ccc4O)n[nH]c3C(=O)N2CCCOC(C)C)ccc1O (centres undefined)	/	/	-9%	/	/	/
COc1ccc(C(=O)Cc2cc3ccccc3oc2=O)cc1	4%	28*	0%	25%	61*	-1%
Cc1cc(C(F)(F)F)c(C#N)c(SCC(=O)Nc2nc3ccccc3s2)n1	-2%	112*	-2%	-10%	163*	-5%
COc1ccccc1NCc1cccn1-c1nnc(N2CCCCCC2)s1	/	/	-4%	/	/	/
O=C(OCc1ccc([N+](=O)[O-])cc1)c1cc(=O)c2ccccc2o1	-3%	9.7*	-9%	-16%	26	0%
C/C(N)=C(/C#N)C(=O)COC(=O)c1cccc(O)c1	-1%	17	-7%	-1%	97*	-2%
CN(C)CCCN=c1cc(-c2ccccc2)oc2ccc(Cl)cc12	-2%	14*	1%	?	27	9%
O=C(CCSCc1cnn(-c2ccccc2)c1-n1cccc1)NCc1ccccc1Cl	/	/	-4%	/	/	/
NC(=O)c1nc(Nc2ccccc2)sc1NC(=O)c1ccccc1Br	/	/	-7%	/	/	/
COc1ccccc1-c1ccc(SCC(=O)NCCc2ccccc2)nn1	-3%	-2	-11%	10%	18	15%
Cc1ccc(C(=O)C=CC=Cc2ccccc2)cc1	/	/	-15%	-14%	/	/
Cc1cc(/C=N/NC(=O)C(O)(c2ccccc2)c2ccccc2)c(C)n1-c1ccccc1	-17%	7	0%	-4%	4	1%
Cc1ccccc1NC(=O)N1CCCC(c2nc(-c3ccc(F)cc3)no2)C1 (centres undefined)	0%	24*	-6%	1%	110*	2%
CC(=O)N/N=c1\sc2ccccc2n1C	3%	1	1%	1%	29	-5%
CCOC(=O)CN(C)C(=O)CCc1nnc(-c2ccc(-c3ccccc3)cc2)o1	2%	13*	0%	-10%	35	2%
Cc1ccccc1/C=N/Nc1ncnc2nc[nH]c12	-7%	21*	-2%	-6%	72*	-27%
O=C1NC(=O)N(c2ccccc2)C(=O)/C1=C/C=C/c1ccco1	-13%	36*	?	27%	57*	8%
Cc1ccccc1NC(=O)/C(C#N)=C/c1ccsc1	3%	25*	7%	-28%	37*	1%
COc1ccc2nc(NC(=O)c3ccccc3C(=O)O)sc2c1	5%	9	-8%	3%	-4	-2%
O=c1c(Cl)c(NCCO)cnn1-c1cccc(Cl)c1	1%	23*	-3%	11%	51*	3%
O=C1c2sc3nc4ccccc4n3c2C(=O)N1c1ccccc1Cl	-16%	21*	?	2%	116*	-12%
CN(Cc1ccco1)C(=O)[C@H](Cc1ccccc1)NC(=O)CC[C@H]1O[C@@H](n2ccc(=O)[nH]c2=O)[C@H](O)[C@@H]1O	/	/	-5%	5%	/	/
Cc1ccccc1-n1nc(CO)c(C(=O)NCc2cccs2)n1	/	/	3%	/	/	/
SMILES	FBPA Giardia inh	CHX counter	Tb PYK inh	RE007 growth inh	Shiga inhibitor	LmPK inhibitor
CSCc1c(C(=O)Nc2ccc(N3CCOCC3)cc2)oc2ccccc12	-15%	8	-3%	90%	-8	6%
Cn1ccnc1SCC(=O)c1cccc(Br)c1	-7%	27*	-18%	-17%	60	-19%
CC(=O)Nc1nnc(SCc2ccc(F)cc2)s1	/	39*	3%	5%	23	4%
O=C(/C=C/c1ccco1)Nc1cccc2cccnc12	-22%	61*	-9%	1%	119*	-2%
Cc1cccc(C)c1OCc1cc(C(=O)N2CCN(C3CCCC3)CC2)no1	-5%	35*	-8%	-25%	64*	9%
O=C(/C=C/Nc1cccc(C(F)(F)F)c1)c1ccco1	-9%	39*	-9%	4%	80*	-1%
COc1ccc(/C=N/N=C2/NC(=O)C(CC(=O)O)S2)cc1OS(=O)(=O)c1ccccc1 (centres undefined)	-1%	6	-19%	-9%	-22	-5%
CCCOc1ccc(CNC(=O)C2CCN(c3nc4ccccc4nc3C(F)(F)F)CC2)cc1	/	/	-7%	/	/	/
O=C1COc2ccc(C(=O)COC(=O)c3ccco3)cc2N1	0%	27*	3%	-13%	42*	-2%
O=C(NNC(=O)c1ccccc1O)c1ccc(Br)cc1	-19%	44*	-1%	9%	/	-5%
O=c1oc(CCO)cc2ccc(Br)cc12	/	/	-7%	12%	/	/
O=C(Oc1ccc2ccc(OC(=O)N3CCCCCC3)cc2c1)N1CCCCCC1	3%	22*	1%	-18%	40*	4%
CC(C)(C)[C@@H]1COC(=O)[C@H](Cc2ccc(F)cc2)C/C=C\C[C@H](CC(=O)N(CCO)Cc2ccccc2)C(=O)N1	/	/	-1%	10%	/	/
O=C(Oc1cccc(-c2cnc3ccccc3n2)c1)c1ccco1	-6%	45*	3%	-9%	49	9%
COCCNC(=O)CCc1nnc(C2(c3ccc(Cl)cc3)CCC2)o1	-1%	7	6%	5%	13	-21%
Cc1ccc(S(=O)(=O)N/N=c2\sc3ccccc3n2C)cc1	6%	-7	-6%	9%	-11	-2%
O=C1C2CC=CCC2C(=O)N1Cc1nnc(-c2ccc(Cl)cc2)o1 (centres undefined)	1%	26*	3%	7%	70*	3%
O=C(CSc1nnc(CNC(=O)c2ccccc2)n1-c1cccc(Cl)c1)Nc1ccccc1F	/	/	4%	/	/	/
Cc1nonc1NC(=O)CSc1nc2c(C)cccc2cc1C#N	-5%	41*	5%	-7%	68*	2%
O=C(Nc1ccccc1NC(=O)c1ccccc1F)c1ccccc1F	-3%	1	5%	-3%	-6	2%
Cc1nc(C)c(C(=O)N/N=C/c2ccco2)s1	0%	10	4%	-4%	-4	3%
Cc1ccc(C)c(Nc2nc(-c3cccnc3)cs2)c1	4%	24*	-2%	-3%	111*	9%
CCC(=O)C1CCCN(C(=O)CCc2nnc(-c3ccc(C(C)=O)s3)o2)C1 (centres undefined)	10%	40*	-6%	-2%	98*	6%
